Measurements reported in PubChem BioAssay (NCATS).
Inconclusive results are not listed. A call without a number means that no potency is given here. Activity calls are given as the source filed them. Calls come from the whole dose curve; as a rule, active = well fitted inhibition curve with a large enough effect; inconclusive = small, poorly fitted or top-dose-only effect; inactive = flat fitted curve, though single readings scatter.

The molecules below were run against Voltage-gated inwardly rectifying potassium channel KCNH2 (Homo sapiens) (UniProt Q12809) (assay: qHTS Assay for Small Molecule Inhibitors of the Human hERG Channel Activity (AID 588834;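 note: lower thallium flux fluorescence means stronger hERG block; nearly all actives have a fitted effect of over 50% in size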)). Conditions: U2OS BacMam hERG, FluxOR thallium flux fluorescence; series mostly up to 46.1 µM.
Method in brief: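 Concentration-response qHTS measuring drop in thallium-sensitive dye signal. U2OS cells carrying BacMam hERG; compound exposure ~10 min, then stimulation buffer and 2 min read at 1 sec intervals.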
Potency is the fitted concentration of half-maximal effect.

Chain of Voltage-gated inwardly rectifying potassium channel KCNH2 (Homo sapiens) (Q12809 whole entry, looked up): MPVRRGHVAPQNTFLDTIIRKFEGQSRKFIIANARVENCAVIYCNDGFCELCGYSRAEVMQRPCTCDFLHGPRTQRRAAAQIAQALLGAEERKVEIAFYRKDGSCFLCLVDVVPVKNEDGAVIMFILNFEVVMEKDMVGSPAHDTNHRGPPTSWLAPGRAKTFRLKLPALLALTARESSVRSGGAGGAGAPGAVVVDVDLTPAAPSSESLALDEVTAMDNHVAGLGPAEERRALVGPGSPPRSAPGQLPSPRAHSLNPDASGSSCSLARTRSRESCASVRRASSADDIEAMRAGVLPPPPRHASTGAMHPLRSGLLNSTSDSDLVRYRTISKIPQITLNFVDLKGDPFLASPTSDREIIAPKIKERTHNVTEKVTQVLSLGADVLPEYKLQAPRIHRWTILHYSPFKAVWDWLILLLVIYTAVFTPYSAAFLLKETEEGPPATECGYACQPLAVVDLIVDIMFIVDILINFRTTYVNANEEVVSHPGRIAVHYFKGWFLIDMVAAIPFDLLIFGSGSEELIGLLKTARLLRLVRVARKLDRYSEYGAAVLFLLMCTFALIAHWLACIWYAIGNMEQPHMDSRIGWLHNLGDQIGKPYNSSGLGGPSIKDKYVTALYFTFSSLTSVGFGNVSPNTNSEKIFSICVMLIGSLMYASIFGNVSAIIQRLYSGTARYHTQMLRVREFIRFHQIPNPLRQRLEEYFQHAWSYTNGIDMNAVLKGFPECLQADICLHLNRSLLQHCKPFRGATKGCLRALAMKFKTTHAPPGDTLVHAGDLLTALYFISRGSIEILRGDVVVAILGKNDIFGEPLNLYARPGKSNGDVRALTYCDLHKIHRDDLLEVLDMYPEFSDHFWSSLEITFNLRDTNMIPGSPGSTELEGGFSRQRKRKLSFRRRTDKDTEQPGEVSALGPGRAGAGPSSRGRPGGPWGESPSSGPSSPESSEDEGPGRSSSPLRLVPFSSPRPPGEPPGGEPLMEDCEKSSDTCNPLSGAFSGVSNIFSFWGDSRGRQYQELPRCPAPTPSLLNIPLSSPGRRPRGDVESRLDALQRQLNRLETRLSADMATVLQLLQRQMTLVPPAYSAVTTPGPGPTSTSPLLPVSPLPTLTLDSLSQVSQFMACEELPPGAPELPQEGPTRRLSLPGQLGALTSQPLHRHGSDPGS

| Structure (SMILES) | Potency |
| --- | --- |
| CN1CCN(C2=Nc3ccccc3Sc3ccc(Cl)cc32)CC1 | 14.1 µM (active) |
| O=[N+]([O-])c1cccc(S(=O)(=O)NCCNS(=O)(=O)c2cccc([N+](=O)[O-])c2)c1 | inactive |
| CCCCCCCCCCCCCC[N+](C)(C)Cc1ccccc1 | 7.94 µM (active) |
| Cc1nc(-c2ccc(Cl)cc2)oc1COC(C)(C)C(=O)O | inactive |
| CC(=O)OC[C@H]1O[C@@H](n2ncc(=O)[nH]c2=O)[C@H](OC(C)=O)[C@@H]1OC(C)=O | inactive |
| FC1(F)C(F)(F)C(F)(F)C2(F)C(F)(F)C(F)(F)C(F)(F)C(F)(F)C2(F)C1(F)F (stereo not drawn) | inactive |
| C[C@@]12C(=O)OC(=O)[C@]1(C)C1CCC2O1 | inactive |
| CCCCCCCCNC(C)C(O)c1ccc(SC(C)C)cc1 (stereo not drawn) | 0.631 µM (active) |
| O=C1C(=O)c2ccccc2C(O)=C1C1CCC(c2ccc(Cl)cc2)CC1 (stereo not drawn) | inactive |
| CN1CCN(c2cc3c(cc2F)c(=O)c(C(=O)O)cn3-c2ccc(F)cc2)CC1 | inactive |
| O=C(Nc1cccc(C2=NCCN2)c1)Nc1cccc(C2=NCCN2)c1 | inactive |
| CCNC(=O)/C=C/c1cccc(Br)c1 | inactive |
| O=C(NCCc1c[nH]c2ccccc12)c1cccnc1 | inactive |
| COc1ccc(/C=N/NC(=O)c2ccncc2)cc1OC | inactive |
| CC(C)[C@@H]1CC[C@@H](C)CC1=O | inactive |
| CC(C)[N+](C)(C)CC(O)COc1cccc2ccccc12 (stereo not drawn) | inactive |
| CC[N+](C)(CC)CCOC(=O)C(O)(c1ccccc1)C1CCCCC1 (stereo not drawn) | inactive |
| C[C@H]1[C@H]2CC[C@H]3[C@@H]4CC=C5C[C@@H](N(C)C)CC[C@]5(C)[C@H]4CC[C@]23CN1C | inactive |
| NS(=O)(=O)Cc1noc2ccccc12 | inactive |

| Structure (SMILES) | Potency |
| --- | --- |
| CC(C)NCC(O)c1ccc2ccccc2c1 (stereo not drawn) | inactive |
| NC(N)=NCc1cccc(I)c1 | inactive |
| CCc1oc2ccccc2c1C(=O)c1cc(Br)c(O)c(Br)c1 | inactive |
| CCc1cc(Cl)c(OC)c(C(=O)NC[C@@H]2CCCN2CC)c1O | 2.82 µM (active) |
| O=C(CCN1CCN2CCCC2C1)N1c2ccccc2Sc2ccc(Cl)cc21 (stereo not drawn) | 15.8 µM (active) |
| CC(=O)OCC1=C(C(=O)O)N2C(=O)[C@@H](NC(=O)CSc3ccncc3)[C@H]2SC1 | inactive |
| CCC1NC(=O)c2cc(S(N)(=O)=O)c(Cl)cc2N1 (stereo not drawn) | inactive |
| NC(=S)N/N=C/c1cccnc1 | inactive |
| N#CCC(=O)NN | inactive |
| CCN(CC)CCOc1ccccc1C(=O)CCc1ccccc1 | 1.12 µM (active) |
| CO[C@]12C[C@@H](COC(=O)c3cncc(Br)c3)CN(C)[C@@H]1Cc1cn(C)c3cccc2c13 | 0.398 µM (active) |
| CO[C@H]1C=CO[C@@]2(C)Oc3c(C)c(O)c4c(O)c(c(/C=N/N5CCN(C)CC5)c(O)c4c3C2=O)NC(=O)/C(C)=C\C=C[C@H](C)[C@H](O)[C@@H](C)[C@@H](O)[C@@H](C)[C@H](OC(C)=O)[C@@H]1C | inactive |
| CCCCCCCCCCC[C@@H](C[C@@H]1OC(=O)[C@H]1CCCCCC)OC(=O)[C@H](CC(C)C)NC=O | inactive |
| C#C[C@]1(O)CC[C@H]2[C@@H]3[C@H](C)CC4=C(CCC(=O)C4)[C@H]3CC[C@@]21C | inactive |
| CCN1CCN(C(=O)N[C@@H](C(=O)N[C@@H]2C(=O)N3C(C(=O)O)=C(CSc4nnnn4C)CS[C@H]23)c2ccc(O)cc2)C(=O)C1=O | inactive |
| COc1ccc(C(=O)c2ccccc2O)c(O)c1 | inactive |
| CC(=O)O[C@]1(C(C)=O)CC[C@H]2[C@@H]3C=C(Cl)C4=CC(=O)CC[C@]4(C)[C@H]3CC[C@@]21C | inactive |
| CCOC(=O)c1ccc(N)cc1 | inactive |
| N/C(=N\N=C\c1ccc(Cl)cc1)N/N=C/c1ccc(Cl)cc1 | 3.55 µM (active) |
